MARV entry inh – qHTS for inhibitors of binding or entry into cells for Marburg Virus | Marburg virus pseudotyped entry inhibition, cell reporter | Potency, µM (highest dose often 37.8 µM), for the others: top-dose activity change, negative = inhibition, hits mostly inhibitors | actives 1.8% (n = 300,000) | AID 540276, 2011; calls by dose curve; tested in HEK293 cells; further: potency means the concentration at half of the fitted maximal effect
Lassa entry inh – qHTS for Inhibitors of binding or entry into cells for Lassa Virus. Potency, µM (doses to about 37.9 µM), for inactives: top-dose activity change, negative = inhibition, hits mostly inhibitors. AID 540256, 2011. Lassa virus pseudotype entry inhibition, cell reporter. actives 1.2% (n = 300,000); calls by dose curve; tested in HEK293 cells; further: potency means the concentration at half of the fitted maximal effect; nearly all actives have a fitted effect of over 50% in size
HCMV antiviral – qHTS Assay for inhibitors of the human cytomegalovirus (HCMV); AID 1259415, 2018; actives 4.5% (n = 410,000); activity change, negative = inhibition, % at 57.5 µM; HFF cells, HCMV-luciferase reporter, 72 h; hits give low values; in the data active means activity change below about -60%; inconclusive means no clear call, values can overlap the other calls; inactive means above about -39%
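Two-dose cell screen: HFF monolayers treated with compounds and infected with luciferase-expressing HCMV at 1 PFU/cell, 72 h at 37C, then lysed for luciferase measurement.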
FMDV antiviral – High Throughput Screening for Foot and Mouth Disease Virus Antivirals | FMDV antiviral cell-based qHTS | Potency, µM (top dose mostly 57.9 µM), without a hit: top-dose activity change, negative = inhibition, hits mostly inhibitors | actives 1.2% (n = 410,000); calls by dose curve; tested in HEK293T cells; further: read-out not given here; potency means the concentration at half of the fitted maximal effect; nearly all actives have a fitted effect of over 45% in size
An asterisk follows results filed as active; ? = inconclusive; / = no result shown; [ ] = another dose, or the depositor's remark. The list is not random: actives were taken first. Their share in the collection is about 6.2%. On the % scale 0 is the no-effect control and ±100 the full control effect.

SMILES | MARV entry inh | Lassa entry inh | HCMV antiviral | FMDV antiviral
c1ccc(CNc2nc(-c3ccccc3)nc3ccccc23)cc1 | ? | 22%[46.1 µM] | ? | -6%
NC(=O)CC(NC(=O)c1ccccc1)c1ccc(NCCOc2ccccc2)c([N+](=O)[O-])c1 (configuration not stated) | / | / | 26 | 0%
O=C(Oc1cccc(Nc2ncnc3ccccc23)c1)c1ccccc1Cl | ? | -13% | -13 | 18µM*
CCOC(=O)c1ccc(N2C(=O)c3[nH]nc(-c4ccccc4)c3C2c2ccc(CC)cc2)cc1 (configuration not stated) | ? | ? | -105* | ?
O=C(COc1cccnc1[N+](=O)[O-])N1CCC(Cc2ccccc2)CC1 | ? | -4%[46.1 µM] | -76* | 10%
CC(=O)CC1(OC(C)=O)C(=O)N(C)c2ccccc21 (configuration not stated) | ? | -29%[46.1 µM] | -64* | -22%
Cc1[nH]nc2c1C1(C(=O)N(Cc3ccc(Cl)cc3)c3ccccc31)C(C#N)=C(N)O2 (configuration not stated) | -24% | -15% | -70* | /
CCOC(=O)Nc1ccc(S(=O)(=O)N2CCC(c3nc4ccccc4[nH]3)CC2)cc1 | / | / | -38 | 0%
CCOc1ccc(CC(=O)Nc2c(C(=O)c3ccc(C)cc3)oc3ccccc23)cc1OCC | ? | 14%[46.1 µM] | -63* | 0%
Cc1ccc(-c2nn3c(C)nnc3s2)cc1NC(=O)c1ccc(-c2cccc(Cl)c2)o1 | 9.2µM* | ? | ? | ?
O=C(N/N=C/c1cccs1)C1COc2ccccc2O1 (configuration not stated) | -19% | ? | -10 | /
CCCCOc1ccc(C(=O)C(CN2CCOCC2)c2ccccc2)cc1 (configuration not stated) | ? | ? | -107* | 18µM*
COc1ccc(C(=O)NC2CCCCC2)cc1S(=O)(=O)N1CCOCC1 | 5%[46.1 µM] | -4%[46.1 µM] | 30 | 5%
Cc1ccc(-n2c(C)nc3c(cnn3-c3ccc(C)c(C)c3)c2=O)cc1C | / | / | -67* | -12%
C[C@@H](NC(=O)c1ncn2c1c(=O)[nH]c1ccc(Br)cc12)c1ccccc1 | / | / | -100* | 0%
CCOC(=O)Cc1ccc(Nc2nc(NCc3cccs3)nc3ccsc23)cc1 | / | / | -3 | -1%
C[C@H]1CN([C@@H](C)CO)C(=O)CCCn2nncc2CO[C@@H]1CN(C)Cc1ccc(Cl)c(Cl)c1 | / | / | 2 | -19%
Cc1ccc(S(=O)(=O)N2CCN(c3ncnc4sccc34)CC2)cc1C | ? | ? | -72* | 11µM*
COc1ccc(-c2cc(=O)oc3c(C)c(O)ccc23)cc1 | / | / | -72* | -23%
COC(=O)c1c(-c2ccc(C)cc2)csc1NC(=S)NC(=O)c1ccc(F)cc1 | 9% | 1% | 1 | -21%
O=c1cc(-c2ccc(O)cc2)oc2c(C3OCC(O)C(O)C3O)c(O)c(C3OC(CO)C(O)C(O)C3O)c(O)c12 (configuration not stated) | / | / | 38 | -14%
COc1ccccc1-c1noc2nc(OCc3ccc(F)cc3)ccc12 | / | / | 15 | /
O=C(Nc1ccc(N2CCN(C(=O)c3ccccc3)CC2)cc1)c1cccs1 | -2%[46.1 µM] | ? | 74 | -4%
CC1CCCN(C(=O)C2CCN(c3nc(-c4ccccc4)nc4c3CCC4)CC2)C1 (configuration not stated) | -23% | -24% | 28 | ?
Cc1cccc(-c2noc(-c3ccc(N4CCN(C)CC4)c([N+](=O)[O-])c3)n2)c1 | -2%[46.1 µM] | -22%[46.1 µM] | -78* | -12%
SMILES | MARV entry inh | Lassa entry inh | HCMV antiviral | FMDV antiviral
COc1ccc(-n2c(C)c(C(C)=O)c3cc(O)ccc32)cc1 | -9% | / | -65* | -18%
CCS(=O)(=O)N1CCN(C(=O)c2ccccc2)CC1 | -3% | 0% | 9 | 10%
Cc1ccc(CNC(=O)c2ccc(COc3ccccc3)cc2)cc1 | -4% | ? | -63* | 15%
O=C(Nc1ccccc1O)c1ccccc1O | ? | ? | -8 | -20%
Cc1ccc(C#N)c(SCc2ccccc2[N+](=O)[O-])n1 | 1% | -3% | ? | 0%
Cc1ccc(C(=O)Nc2nc(COc3ccccc3)cs2)s1 | -20% | -45% | -75* | /
Cc1ccc(C)c(C(=O)CSc2nnnn2C(C)C)c1 | -1% | 3% | 86 | 32%
CC1CCc2onc(C(=O)N3CCN(c4cccc(Cl)c4)CC3)c2C1 (configuration not stated) | / | ? | -60* | -29%
Cc1ccc(C(=O)N2C(=O)C(c3ccccc3)Oc3ccccc32)cc1 (configuration not stated) | 7.9µM* | ? | -32 | 7%
O=C1C(c2ccc(F)cc2)N(CCc2ccc(Cl)cc2)C(=O)CN1C1CCCCCC1 (configuration not stated) | / | 26%[46.1 µM] | -82* | -23%
Cc1cccn2c(=O)c3cc(C(=O)NCCN4CCOCC4)c(=N)n(Cc4ccc(F)cc4)c3nc12 | ? | 5.6µM* | -100* | -3%
COc1ccc(-n2cnc3cc([N+](=O)[O-])ccc32)cc1 | -7%[46.1 µM] | 29% | ? | 14%
COc1ccccc1-c1c(C)oc2c(CN3CCCCC3C)c(O)ccc2c1=O (configuration not stated) | 1% | ? | -4 | 4%
COc1cccc(COc2cc(-n3cnc4ccccc43)sc2C(N)=O)c1 | / | 5µM* | / | /
CN1CCN(C(=O)CCN2C(=O)/C(=C/c3ccccc3Cl)SC2=S)CC1 | ? | -30%[46.1 µM] | -85* | -28%
CN(C)c1ccc(/C=N/NC(=O)C2CC2c2ccccc2)cc1 (configuration not stated) | / | / | 32 | 12%
O=C(NC1CCCCC1)c1ccc2c(c1)OCO2 | ? | 4%[46.1 µM] | 96 | 48%
Cc1ccc2c(c1)N(CCC(=O)NCC1COc3ccccc3O1)C(=O)CO2 (configuration not stated) | -21% | -9% | -16 | -5%
COc1ccc(Cl)cc1NC(=O)C1CCCN(c2cc(C)nc3ncnn23)C1 (configuration not stated) | 4% | -5% | -31 | -15%
Cc1nn(-c2ccccc2)c(C)c1/C=N/n1c(-c2ccc(Cl)cc2)n[nH]c1=S | -21% | ? | ? | ?
C=CCN(c1ccc(C(=O)Nc2cccc(C)c2)cc1)S(C)(=O)=O | 0%[46.1 µM] | 9%[46.1 µM] | -11 | ?
CCc1ccc(S(=O)(=O)Nc2cc(SCC(=O)O)c(O)c3ccccc23)cc1 | ? | ? | 63 | ?
CCN(CC)S(=O)(=O)c1ccc2c(c1)N(CC(=O)NCCCN1CCN(c3cc(Cl)ccc3C)CC1)C(=O)CO2 | 13µM* | ? | -74* | ?
O=C(Nc1ccc(Oc2ccc(NC(=O)Nc3ccccc3Cl)cc2)cc1)Nc1ccccc1Cl | ? | ? | -62* | -10%
O=S(=O)(NC(=S)c1ccccc1)c1ccccc1 | 1%[46.1 µM] | 11%[46.1 µM] | -36 | 6%
O=c1[nH]c(=O)n(Cc2ccccc2)c2nc(-c3ccc(C(F)(F)F)cc3)n(CCO)c12 | -29% | ? | 77 | 35%

Assay outcomes deposited in PubChem BioAssay by National Center for Advancing Translational Sciences (NCATS).
